From PubChem
Shiga toxin inh = A qHTS for Small Molecule Inhibitors of Shiga Toxin; Vero cells, Shiga toxin protein synthesis inhibition reporter; inhibition, % at 38.7 µM; 9.2% of 290,000 active; AID 2315, 2010; in the data active = inhibition mostly above about 28%, no sharp cut-off; inactive = mostly below about 43%; also: 0% is about no effect
CHX counter = Cycloheximide Counterscreen for Small Molecule Inhibitors of Shiga Toxin | cell reporter, cycloheximide protein synthesis inhibition counterscreen | AID 2314, 2010 | 12% of 300,000 active | max response, %; in the data active = max response mostly above about 13%, no sharp cut-off; inactive = mostly below about 14%; also: read at 38.3 µM for the half of the compounds with a filed dose; 0% is about no effect
Sm TGR block = qHTS Assay for the Inhibitors of Schistosoma Mansoni Peroxiredoxins; Schistosoma mansoni thioredoxin glutathione reductase (TGR), Q962Y6; purified TGR, DTNB reduction, TNB absorbance 405 nm; Potency, µM (series often up to 114 µM), inactives show top-dose activity change, negative = inhibition, actives largely listed as inhibitors; 3% of 360,000 active; AID 485364, 2010; active = well fitted inhibition curve with a large enough effect; inconclusive = small, poorly fitted or top-dose-only effect; inactive = no such curve, though single readings can be large or run the other way; also: potency is read from the fitted curve at half-maximal effect; % is scaled to controls: 0 for no effect and ±100 for the full control effect; nearly all actives have a fitted effect of over 60% in size
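TGR 20 nM + NADPH 100 uM (dispensed conc.), cpd preinc 15 min RT; start with NADPH (500 uM addition) then DTNB (15 mM addition). Kinetic TNB absorbance, 405 nm filter. Four-parameter Hill fit across titration.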
FMDV antiviral = High Throughput Screening for Foot and Mouth Disease Virus Antivirals. FMDV antiviral cell-based qHTS. Potency, µM (top dose mostly 57.9 µM), without a hit: at the highest dose activity change, negative = inhibition, most hits filed as inhibitors. 1.2% of 410,000 active. AID 1159524, 2015; calls by dose curve; tested in HEK293T cells; also: read-out not given here; potency is read from the fitted curve at half-maximal effect; % is scaled to controls: 0 for no effect and ±100 for the full control effect; nearly all actives have a fitted effect of over 45% in size
An asterisk follows results filed as active; ? = inconclusive; / = no result shown; + = active, no number. An excerpt weighted towards active compounds, which were near 12% of everything screened.

SMILES	Shiga toxin inh	CHX counter	Sm TGR block	FMDV antiviral
CCc1nnc(N/N=C/c2cc(Br)c(O)cc2O)n1N	24*	13*	35µM*	1%
CNC(=O)[C@@]1(C)C=C[C@@H](Cc2ccccc2)N1C(=O)OC	50	22*	-17%	26%
CN(CCc1ccccn1)C(=O)Nc1ccc(C(C)(C)C)cc1	26	20*	0%	15%
COc1ccc(/C=C(\C#N)C(=O)NCc2cccs2)cc1OC	-4	1	2%	-2%
O=C(OC1CCOC1=O)c1ccccc1C(=O)c1ccc(Cl)c([N+](=O)[O-])c1 (stereo not given)	/	/	25µM*	-29%
O=C(Nc1ccc(O)c(-c2nc3ccccc3s2)c1)c1cccs1	9	0	-7%	-18%
CCCn1nc([N+](=O)[O-])c(C(C#N)c2nc3ccccc3o2)c(Cl)c1=O (stereo not given)	10	17	2.2µM*	0%
Cc1ccc(C)c(SCC(=O)Nc2ccc(C)c(S(=O)(=O)N3CCOCC3)c2)c1	/	/	45µM*	?
COc1ccccc1NC(=O)c1cnc(SC)nc1	/	-1	-8%	22%
COc1cc(/C=N/Nc2ccc(F)cc2F)cc(OC)c1OC	39	9	-13%	-7%
O=C(c1c(Cl)cccc1Cl)N1CCN(c2ccccn2)CC1	-10	-2	1%	-24%
O=C(c1ccncc1)N1CCC2(CC1)CN(c1ncccn1)C2	/	/	/	1%
Fc1ccccc1CSc1nc2ccccc2[nH]1	86*	54*	-4%	0%
CCC(=O)c1ccc(OCc2ccc(C(=O)OC)o2)c(OC)c1	52	28*	5%	0%
CCc1cccc(Nc2ncnc3onc(-c4ccc(F)cc4)c23)c1	/	/	23%	?
Cc1cccc2c1-c1sc(C(=O)N(C)c3cccc(Cl)c3)cc1CO2	/	/	-3%	-14%
COc1cc(/C=N/N=C2/NC(=O)C(Cc3ccc(F)cc3)S2)ccc1O (stereo not given)	84*	34*	3%	3%
CS(=O)(=O)NC1c2cccc3cccc(c23)C1N1CCOCC1 (stereo not given)	-16	-3	-17%	/
Cc1ccccc1NC(=O)/C(C#N)=C\c1cc(C)n(-c2ccc(C(=O)O)cc2)c1C	13	-2	-11%	-12%
COCCn1c(C)cc(C2=NNC(=NC3CC3)SC2)c1C	-37	-16	-26%	1.3µM*
Clc1ccccc1/C=C/c1nc(-c2ccccn2)no1	-16	-1	18%	4µM*
Cc1cccc(OCC(=O)N2CCc3ccccc3C2)c1	33*	27*	-1%	40%
CN1CCN(c2ncnc3ccc(-c4cccnc4)cc23)CC1	/	/	/	-10%
COc1ccc(-c2cc(C(F)(F)F)nc(S(=O)(=O)CCCC(=O)Nc3cccnc3Cl)n2)cc1OC	13	19*	?	?
Cc1n[nH]c(=S)n1/N=C/c1ccc(OCc2ccc(Cl)cc2Cl)cc1	79*	39*	0%	20%
SMILES	Shiga toxin inh	CHX counter	Sm TGR block	FMDV antiviral
Cc1cc(Br)ccc1OCC(=O)NC1CCCC1	52*	35*	-30%	-8%
Cc1ccsc1C=Nc1ccc(O)cc1	34	15*	18µM*	-21%
COc1ccccc1NC(=O)c1ccc(Br)o1	31	14*	1%	5%
CCOC(=O)c1[nH]c(C)c(CCC(=O)Nc2cccc(C(F)(F)F)c2)c1C	/	/	-8%	-19%
Oc1ccc(C=Nc2cccc3ncccc23)c(O)c1	2	1	-3%	-17%
CCc1ccc(NC(=O)Cn2c(=O)n(CCC(C)C)c(=O)c3cccnc32)cc1	/	/	-2%	-22%
O=C1C2C3C=CC(CC3)C2C(=O)N1/N=C/c1ccccc1O (stereo not given)	28	20*	26%	/
Cc1cccc(CNC(=O)C(=O)Nc2ccccc2C)c1	/	/	12%	2%
COc1ccc(C(=O)/C=C/C(=O)N(CC(=O)NC2CCCCC2)Cc2ccc(F)cc2)c(O)c1	-4	-1	3.5µM*	7.1µM*
COc1ccc(C2CC(=O)N(CC(=O)Nc3ccc(C(C)=O)cc3)c3ccccc3S2)cc1OC (stereo not given)	/	/	4%	?
Cc1ccc2nc(-c3ccc(S(=O)(=O)N4CCOCC4)cc3)cn2c1	39	24*	1%	/
CC1CCc2nn(CC(=O)Nc3ccccc3Cl)cc2C1 (stereo not given)	/	/	-1%	35%
NS(=O)(=O)c1cc(C(=O)NC2CCSc3ccccc32)ccc1Cl (stereo not given)	-14	-4	-17%	17%
COC(=O)c1cccc(-n2c(C)cc(/C=C3\SC(=O)NC3=O)c2C)c1	/	/	/	35%
Cc1ccc(C(=O)NCCc2cccc(Cl)c2)cc1[N+](=O)[O-]	+	38*	-1%	14%
COc1cccc(-c2cc(C(F)(F)F)n3nc(C(=O)N4CCCCC4c4cccnc4)cc3n2)c1 (stereo not given)	51*	19*	-2%	?
CCOC(=O)c1[nH]c2ccc(OC)cc2c1NC(=O)CN1CCC2(CC1)OCCO2	-5	5	4%	-16%
O=C(Nc1nc(-c2ccccn2)cs1)c1ccc2c(c1)OCCO2	62*	44*	0%	-15%
Cc1ccc(-c2nc(CS(=O)(=O)CC(=O)NC3CCCCC3C)c(C)o2)cc1 (stereo not given)	-16	-6	35µM*	-5%
Cc1ccc(Nc2nnc(C(C)(C)C)c(=O)n2N)cc1	-10	-4	0%	-16%
Cc1ccc(N2C(=O)C3C4C=CC(CNC(=S)Nc5ccc(F)cc5)(O4)C3C2=O)cc1 (stereo not given)	-44	7	3.2µM*	0%
Cc1c(C(=O)NCCCN2CCOCC2)sc2nc(-c3ccccc3)cn12	13	-2	1%	/
N/C(=N\OC(=O)CN1C(=O)c2ccccc2C1=O)c1ccc(Br)cc1	-8	-4	1%	6%
COC(=O)c1nc(NC(C)=O)n[nH]1	-16	-3	1%	/
O=C(/C=C/c1ccccc1)Nc1ncn[nH]1	29	26*	?	0%
SMILES	Shiga toxin inh	CHX counter	Sm TGR block	FMDV antiviral
COc1cccc(/C=C(\C#N)c2nc3ccccc3[nH]2)c1OCC(=O)O	67*	31*	3%	0%
Cc1ccc(-c2nc3cnccn3c2Nc2ccc3c(c2)OCO3)cc1	11	3	-24%	-28%
CCOC(=O)c1cc(-c2ccccc2)sc1NC(=O)c1ccc(OC)c(OC)c1	-12	-2	-13%	-27%
O=C(NCc1ccco1)/C(=C/c1ccco1)NC(=O)c1ccco1	-9	-7	25µM*	22%
O=C(Nc1ccc(Cl)cc1)c1ccc2ncsc2c1	123*	46*	-2%	39%
O=C1CN(c2ccccc2)C(=S)N1C(=O)c1ccc(Br)cc1	96*	43*	?	65%
CC(=Nc1ccccc1C(F)(F)F)c1ccncc1	-1	-3	2%	-15%
